Compound activity from PubChem BioAssay.
Hits are enriched below; roughly 3.3% of the tested compounds scored in any of these assays.
ERb SRC1 inh = ER-beta (human) coactivator binding inhibition; TR-FRET ER-beta LBD / SRC1-Cy5 peptide binding; receptor agonist-loaded with 1 µM estradiol; inhibition, % at 25.6 µM; 86,000 tested, 1.3% active; AID 633;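 active = compounds whose percent inhibition of the receptor-coactivator binding signal exceeds about 50% in the single-dose screen, limit read from the data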;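 also: 0% = receptor plus peptide wells without compound and 100% = peptide-only wells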
ERa SRC1 inh = blocks coactivator binding to human estrogen receptor alpha. 86,000 tested, 1.7% active. TR-FRET ER-alpha LBD / SRC-1 peptide, estradiol-bound. inhibition, % at 25.6 µM; in the data active = inhibition above about 50%;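 also: 0% = receptor plus peptide control and 100% = peptide only without receptor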
Target sequence (P03372 whole entry, looked up, the tested form may be a part): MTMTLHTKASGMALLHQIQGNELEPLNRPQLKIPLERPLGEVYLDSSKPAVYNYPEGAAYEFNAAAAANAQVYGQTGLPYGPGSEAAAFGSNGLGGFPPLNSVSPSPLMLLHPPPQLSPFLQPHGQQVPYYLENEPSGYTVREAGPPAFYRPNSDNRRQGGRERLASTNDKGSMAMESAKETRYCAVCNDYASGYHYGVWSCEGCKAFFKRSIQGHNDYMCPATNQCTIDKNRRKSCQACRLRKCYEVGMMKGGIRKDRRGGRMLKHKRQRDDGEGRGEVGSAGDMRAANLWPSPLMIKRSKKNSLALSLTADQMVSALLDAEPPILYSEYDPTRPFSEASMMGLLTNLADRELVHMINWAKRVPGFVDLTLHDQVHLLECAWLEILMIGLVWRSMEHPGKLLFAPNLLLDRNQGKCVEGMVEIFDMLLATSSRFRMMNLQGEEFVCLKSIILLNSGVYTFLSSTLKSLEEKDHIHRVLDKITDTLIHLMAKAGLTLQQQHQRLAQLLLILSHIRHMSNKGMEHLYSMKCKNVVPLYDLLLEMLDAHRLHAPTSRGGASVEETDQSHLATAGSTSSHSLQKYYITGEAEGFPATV
PLK1 kinase inh = inhibitors of human PLK1 kinase; P53350; recombinant PLK1 kinase, TR-FRET peptide phosphorylation; inhibition, % at 10 µM; 97,000 tested, 0.53% active; AID 619;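 active = inhibition of 50% or more in the single-concentration screen; inactive = inhibition below 50%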;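 also: 0% = DMSO max control and 100% = H-89 dihydrochloride min control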
Plk1 PBD FP = Plk1 (human) PBD binding inhibition | inhibition, %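 (tested at about 20 µM)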 | Plk1 PBD phosphopeptide binding, fluorescence polarization | P53350 | 97,000 tested, 0.13% active | AID 693; in the data active = inhibition above about 34%, passing the limit was not always enough
Smad3 inh = Smad3 (human) transcription factor binding inhibition; P84022; TR-FRET Smad3/Dy647-FoxH1 peptide binding, europium anti-His; inhibition, % at 25 µM; 88,000 tested, 0.29% active; AID 630;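 active = compounds that reduce the energy-transfer binding signal between the protein and its labelled peptide by more than half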;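 also: 0% = Smad3 plus labelled peptide maximal FRET and 100% = peptide-only background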
ERa coact pot = ER-alpha (human) coactivator binding potentiation. P03372. TR-FRET ERalpha-LBD/SRC-Cy5 coactivator binding, 2 h; 100 = basal binding, no effect. coactivator binding (% of control), % at 25.6 µM. 86,000 tested, 1.3% active. AID 639; in the data active = activity above about 200%;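 also: binding measured in presence of low estradiol as agonist stimulus; 0% = peptide alone without receptor and 100% = receptor with peptide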
* hit, by the source's call; . = no result shown; [ ] = dose if it differs, or a comment.

SMILES	ERb SRC1 inh	ERa SRC1 inh	PLK1 kinase inh	Plk1 PBD FP	Smad3 inh	ERa coact pot
Nc1nc(N2C(=O)C3CC=CCC3C2=O)nn1-c1ccccc1 (stereo not given)	-8	57*	-9	9	13	116
Cc1ccccc1C1CC(c2ccc(F)cc2)Nc2nc(N)nn21 (stereo not given)	-4	-5	70*	15	5	108
CC(C)[C@@H](C)/C=C/[C@@H](C)[C@@H]1CC[C@@H]2C3=CC=C4C[C@@H](O)CC[C@]4(C)[C@@H]3CC[C@]21C	.	.	.	.	21	.
Cc1cc(C)c(NC(=O)Cn2cc3c(n2)CCCC3)c(C)c1	-10	99*[fluorescence artefact?]	.	.	-2	115
CC(NC(=O)CSc1nnc(CC(=O)Nc2ccc(Cl)c(Cl)c2)n1C)c1ccccc1 (stereo not given)	-7	-2	-9	1	-6	97
CN(CCCNC(=O)c1cn(C)c2ccc(S(=O)(=O)N(C)C)cc2c1=O)c1ccccc1	-5	-3	4	28	3	111
O=S1(=O)N[C@H]2CC[C@H]3NS(=O)(=O)N[C@H]4CC[C@@H](N1)N4S(=O)(=O)N23	.	.	.	.	24	.
NC(=O)c1ccc([N+](=O)[O-])cc1SCc1ccccc1	53*[fluorescence artefact?]	39	-12	-8	-7	54
Cc1cc(-c2nnc3sc(-c4ccc(Cl)cc4Cl)nn23)n[nH]1	25	23	3	-15	-53	360*
COc1ccc(-c2nnc(SCC(=O)c3cc(C)n(Cc4cccs4)c3C)o2)cc1	38	52*[fluorescence artefact?]	-5	-14	-46	303*
CN1CCN(Cc2nc3c(c(=O)n(C)c(=O)n3C)n2CCc2ccccc2)CC1	9	-5	.	.	-7	96
c1cncc(-c2nnc(-c3cccnc3)nn2)c1	-28	-15	-14	11	12	124
CN(CC(O)COc1ccc(S(=O)(=O)N2CCOCC2)cc1)C1CCCCC1 (stereo not given)	78*	-5	1	26	-3	101
COc1cccc(-c2nc(CS(=O)CC(=O)NC3CCCC3)c(C)o2)c1 (stereo not given)	-14	-7	66*	15	3	106
N[C@@H](Cc1cccnn1)C(=O)O	.	.	.	.	2	.
COc1ccc(Cl)cc1NC(=O)CSc1nnc(CN2CCOCC2)n1-c1ccc(Cl)cc1	-7	-1	-5	17	-23	89
COc1ccc(NC(=O)c2cc(=O)c3ccccc3o2)cn1	0	5	-13	16	5	109
COc1cccc(OC)c1C(=O)NC(=S)Nc1ccc2c(c1)Cc1ccccc1-2	0	-1	-12	10	8	202*
O=C(O)[C@H](Cc1ccc(O)c([N+](=O)[O-])c1)N1C(=O)c2ccccc2C1=O	.	.	.	.	9	.
COc1ccc(-c2noc(CCC(=O)Nc3nc4ccccc4s3)n2)cc1	-2	14	-8	-23	7	208*[fluorescence artefact?]
Cc1cc(C)nc(NS(=O)(=O)c2ccc(NC(=O)c3ccco3)cc2)n1	69*[fluorescence artefact?]	-5	-21	-7	6	102
Cc1ccc(N2CSC3=C(C#N)C(c4cccs4)CC(=O)N3C2)cc1 (stereo not given)	1	-10	-3	-18	16	93
O=C(NCCCO)c1nc2ccccc2s1	-9	-3	-10	9	2	101
COC(=O)c1ccc(-n2nnnc2SCC(=O)Nc2ccccc2OC)cc1	25	58*[fluorescence artefact?]	-6	13	1	170
O=C1CC(C(=O)Nc2ccccc2)C2(CCCC2)O1 (stereo not given)	.	.	-9	11	.	.
SMILES	ERb SRC1 inh	ERa SRC1 inh	PLK1 kinase inh	Plk1 PBD FP	Smad3 inh	ERa coact pot
O=C(CSc1nc2ccc(NC(=O)CSc3nnnn3Cc3ccccc3)cc2s1)Nc1ccccc1	23	41	-6	-8	7	116
Cc1cc(O)c(C(C)C)cc1CN1CCCCC1	.	.	.	.	18	.
Cc1ccc(C=Nc2ccc(N(C)C)cc2)o1	89*[fluorescence artefact?]	25	6	17	6	114
C=CCn1c(SCC(=O)NC2CCCCC2)nnc1C(C)NC(=O)c1cccs1 (stereo not given)	-5	83*	1	5	16	129
COc1ccc(CNC(=O)Cn2c(=O)oc3ccccc32)cc1OC	0	-6	-11	-7	-12	95
CCOC(=O)c1cc(OC(=O)c2ccccc2OC)n(-c2ccccc2)n1	20	74*[fluorescence artefact?]	-5	-26	14	31
CCOC(=O)Cn1c(-c2nonc2NC(=O)c2ccccc2F)nc2ccccc21	29	25	-21	-5	-19	322*
O=C(Nc1ccc(Cl)cc1)N1CCC(c2nc(-c3ccc(F)cc3)no2)CC1	-3	1	-2	6	10	121
C=CCNc1sc(C(=O)c2ccccc2)c(N)c1C#N	12	97*[fluorescence artefact?]	-6	-18	10	98
CCOC(=O)c1ccc2c(c1)nc(SC/C(O)=C(\C#N)c1nc3ccccc3[nH]1)n2CC	21	-3	.	.	-11	114
CN(C)CCC[C@@H]1c2ccccc2Oc2ccc(C(F)(F)F)cc21	.	.	.	.	-4	.
COc1ccc(C(=O)Nc2ccc(Cl)cc2C(=O)NCc2ccco2)cc1	10	3	-48	-2	10	131
Brc1ccc(-c2nnc(-c3cccnc3)c3conc23)cc1	25	69*	-7	-1	3	82
CCCCOCCCNC(=O)CCCOc1ccccc1	-13	2	-12	-22	4	110
O=c1[nH]c2ccc(Br)cc2c(-c2ccccc2)c1N1CCOCC1	19	30	-5	3	6	429*[fluorescence artefact?]
O=C(Nc1nn[nH]n1)c1nc(-c2ccccc2)cc(=O)[nH]1	.	.	.	.	8	.
C=CCn1nnnc1SCC(=O)Nc1cccc(OC)c1	0	3	.	.	7	108
C/C(=N\NC(=O)c1nn(C)cc1Br)c1cccc(NC(=O)C2CCCC2)c1	.	.	-7	13	.	.
COCCn1c(C)cc(C(=O)CSc2nncn2-c2ccccc2)c1C	8	-1	-5	-22	-6	94
O=C(Nc1ccc(C2CCCCC2)cc1)C1CCN(c2ncccn2)CC1	30	55*	.	.	12	234*[fluorescence artefact?]
COC(=O)COc1ccc(S(=O)(=O)Nc2ccc3c(c2)OCO3)cc1	22	67*	0	-7	-5	57
CCC(=O)[C@@H](c1ccccc1)c1ccccn1	.	.	.	.	-7	.
CC1CCCCN1C(=O)CSc1nnc(CSc2ncccn2)n1C (stereo not given)	-8	-5	-10	-19	73*	99
O=C(NCCN1CCOCC1)c1cc2cc(Cl)cc(Cl)c2oc1=O	-4	-3	-9	31	9	109
C/C(=N\O)[C@@H]1C[C@H](CC(=O)O)C1(C)C	.	.	.	.	-1	.
CC(C)c1nc2oc3c(NCc4cccnc4)ncnc3c2c2c1CCC2	16	-10	.	.	-5	515*[fluorescence artefact?]
Cc1cc(NC(=O)CSc2nc3ccc(Cl)cc3[nH]2)no1	-1	2	50*	10	3	102
N#Cc1cc2c(nc1SCc1cccnc1)CCC2	2	8	-11	32	0	99
Clc1ccc(Nc2nc(-c3ccncc3)cs2)cc1	44	76*	-7	3	2	117
